# Assay outcomes from PubChem BioAssay.
# cardiac RTF act – cardiac RTF calcium sensitivity activators, primary screen, biochemical, IANBD-TnC fluorescence, EC20 calcium; AID 493008, 2010; Troponin I, cardiac muscle (Homo sapiens) + Troponin T, cardiac muscle (Homo sapiens) + …; actives 0.24% (n = 340,000); IANBD-labeled TnC RTF fluorescence at EC20 calcium; 0% EC20 calcium, 100% full calcium; activation, % at 7.2 µM;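 active = activation above the mean over all tested compounds plus 3 SD, cut at about 30% in these data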;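 also: rise in fluorescence read as greater calcium sensitivity of cardiac thin filaments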
# IDE cell activ – human IDE activators in live cells, primary screen, fluorescence polarization, HEK cells, FAbeta-B substrate; Insulin-degrading enzyme (Homo sapiens), P14735; FAbeta-B cleavage; 0% vehicle, 100% cell-free pure enzyme wells; activation, % at 5.96 µM; actives 0.073% (n = 340,000);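 active = activation above the mean of all tested compounds plus 3 SD, set per screening campaign, cut at about 17% in these data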
# IDE inh – human IDE inhibitors in live cells, primary screen, fluorescence polarization, HEK cells, FAbetaB substrate; Insulin-degrading enzyme (Homo sapiens), P14735; FAbetaB cleavage; inhibition, % at 5.59 µM; actives 0.41% (n = 320,000);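 active = percent inhibition above the average of all tested compounds plus 3 SD, set per screening campaign, cut at about 16% in these data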;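 also: IDE supplied by intact live HEK cells; FP after avidin binding of uncleaved biotin substrate so inhibition keeps polarization high; 0% = DMSO wells and 100% = 60 µM reference IDE inhibitor Ii1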
# CRFBP-R2 block – antagonists of CRF-BP/CRF-R2 complex, primary screen, cell-based, HEK293, calcium dye fluorescence, uHTS | inhibition, % at 11.8 µM | CRF-induced calcium fluorescence | actives 0.59% (n = 350,000) | AID 588475, 2011;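 active = inhibition of the ligand-induced calcium signal above about 50% at the single tested concentration, limit read from the data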
# RTF Ca sens inh – cardiac RTF calcium sensitivity inhibitors, primary screen, biochemical, IANBD-TnC fluorescence, EC70 calcium | inhibition, % at 7.15 µM | IANBD-labeled cardiac RTF, Ca2+ fluorescence | actives 0.12% (n = 340,000) | Troponin I, cardiac muscle (Homo sapiens) + Troponin T, cardiac muscle (Homo sapiens) + …;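 active = inhibition above the mean inhibition of all tested compounds plus 3 SD, cut at about 17% in these data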;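 also: assay run at fixed EC70 calcium of 1.6 mM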
# CRFBP-R2 agonist – agonists of CRF-BP/CRF-R2 complex, primary screen, cell-based, HEK293, calcium dye fluorescence, uHTS. activation, % at 13.2 µM. AID 588473, 2011. CRF-binding protein / CRF receptor 2 complex (human). calcium dye fluorescence (FLIPR); percent of saturating CRF peptide response. actives 0.46% (n = 350,000);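 active = activation of at least 50%, plus an integration ratio under a set limit after plate pattern correction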;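 also: plate controls were neutral control wells without compound for no effect and CRF at EC100 for full effect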
# The depositor's hits bear a star; x = not tested or not shown. Compounds with a hit are over-represented: about 1.5% of the library has one in this group of screens.
SMILES,cardiac RTF act,IDE cell activ,IDE inh,CRFBP-R2 block,RTF Ca sens inh,CRFBP-R2 agonist
Cc1nc(N)sc1-c1csc(N(C)c2ccc(O)cc2)n1,-4,5,-2,51*,3,-1
CN(C)c1ccc(C(=O)NC2(N3CCC3=O)CCCC2)cc1,4,1,3,-28,-8,5
COc1cc(NC(=S)NCc2ccco2)cc(OC)c1,-11,1,2,96*,7,-4
O=[N+]([O-])c1c(Nc2ccccn2)cc(Cl)c2nonc12,33*,-10,1,26,3,-2
CCOC(=O)c1cc([N+](=O)[O-])sc1NC(=O)c1ccc(S(=O)(=O)N2CC3(C)CC2CC(C)(C)C3)cc1 (stereo unspecified),-3,4,3,-129,-12,152*
CCCCn1nc(-c2ccccc2)c2nc3ccccc3nc21,x,x,1,x,x,x
CCCCC(=O)NC(=S)NNC(=O)CCc1ccccc1,-1,-10,-1,14,10,71*
Cc1c(O)cc2c(c1O)C(=O)CC(c1ccccc1)O2 (stereo unspecified),-6,5,4,-38,-1,105*
Oc1c(N=Nc2ccccn2)ccc2ccccc12,-1,-9,3,-91,-2,99*
CCOC(=O)C1=C(C)N=c2s/c(=C\c3ccc(OCC(=O)O)cc3)c(=O)n2C1c1ccccc1 (stereo unspecified),2,4,1,8,-1,2
COc1ccc(NC(=O)c2cc(-c3ccccc3)nc3c2cnn3C(C)C)c(OC)c1,-5,3,-3,2,6,-2
N#Cc1ccc(-c2nc3ccc(Br)cc3c(=O)n2O)cc1,0,7,1,-5,1,1
COc1ccc(/C=C2\Oc3cc(OC(=O)N4CCOCC4)ccc3C2=O)c(OC)c1,37*,-16,2,-8,-51,26
COc1cccc(/C(O)=C/c2nc3ccc(C(=O)NCCc4cccc(C)c4)cc3[nH]c2=O)c1,20,-5,-4,-61,-27,11
Cc1ccc(S(=O)(=O)C(C#N)c2nc3ccccc3nc2N2CCCC2)cc1 (stereo unspecified),3,0,0,-55,-19,56*
Cc1cc(/C=N/NC(=O)c2ccoc2C)cc(C)c1O,x,x,x,68*,x,0
CCN=C1S/C(=C\c2ccc(N3CCOCC3)cc2C)C(=O)N1CC,2,5,-1,6,8,1
CCCCn1c(N)c(N(CCC(C)C)C(=O)Cc2ccc(S(=O)(=O)N3CCOCC3)s2)c(=O)[nH]c1=O,9,-6,3,100*,-27,6
CC1CCCN(C(=O)C2CCN(S(=O)(=O)c3cccc4nonc34)CC2)C1 (stereo unspecified),2,3,5,13,3,0
CCOC(=O)/C(C#N)=C/C=C1\C=Cc2ccccc2N1CC,-1,-33,12,-13,-6,0
CCN(CC)S(=O)(=O)c1ccc(C(=O)OCCN2C(=O)c3cccc4c(N5CCOCC5)ccc(c34)C2=O)cc1,4,2,6,-243,-4,184*
Cc1nc(C)c(Cc2ccccc2Cl)c(=O)[nH]1,12,4,3,30,-7,-1
COc1ccc(C(=O)NC(=S)NNC(=O)c2ccncc2)cc1Br,-3,-5,0,-11,3,4
CCNc1nc(ON=C(C)C)nc(N(C)C)n1,4,-4,5,-20,-8,0
CC1c2cccn2CCN1S(=O)(=O)c1ccccc1 (stereo unspecified),6,4,-5,-3,-6,1
CC(C)(C)N=Cc1c(O)ccc2oc3c(c12)CCCC3,-3,0,-1,-27,-9,51*
